From PubChem BioAssay (EPA / NIEHS)
The source made the active and inactive calls. How the source made its calls: active means hit-call score of the fitted dose curve at least 0.9, where 1 is the maximum; inactive means score below 0.9.

Tests used:
[1] = read-out: Tissue plasminogen activator (tPA), PLAT (gene 5327); test: BSK_BE3C_tPA: BioMAP Diversity Plus: BE3C Assay for Tissue plasminogen activator (tPA) Biomarker Activity (AID 2283041); details: primary human bronchial epithelial cells; actives raise or lower the signal
Procedure, shortened: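 Gain- or loss-of-signal in tPA, measured by ELISA, derived by bidirectional fitting against DMSO. Cells: human primary bronchial epithelial; read at 24 h after chemical dosing.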

[2] = read-out: Interleukin-8 (IL8), CXCL8 (gene 3576); test: BSK_CASM3C_IL8: BioMAP Diversity Plus: CASM3C Assay for Interleukin-8 (IL8) Biomarker Activity (AID 2283042); details: primary human coronary artery smooth muscle cells; actives raise or lower the signal;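 further: IL-8 protein level quantified by ELISA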
[3] = read-out: Human Leukocyte Antigen - DR isotype (HLADR), HLA-DRA (gene 3122); test: BSK_CASM3C_HLADR: BioMAP Diversity Plus: CASM3C Assay for Human Leukocyte Antigen - DR isotype (HLADR) Biomarker Activity (AID 2283043); details: primary human coronary artery smooth muscle cells; actives raise or lower the signal;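 further: cell-surface HLA-DR protein level quantified by ELISA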
[4] = read-out: Macrophage colony-stimulating factor (MCSF), CSF1 (gene 1435); test: BSK_CASM3C_MCSF: BioMAP Diversity Plus: CASM3C Assay for Macrophage colony-stimulating factor (MCSF) Biomarker Activity (AID 2283044); details: primary human coronary artery smooth muscle cells; actives raise or lower the signal;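 further: M-CSF protein amount quantified by ELISA after 24 h exposure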
[5] = read-out: Low-density lipoprotein receptor (LDLR), LDLR (gene 3949); test: BSK_CASM3C_LDLR: BioMAP Diversity Plus: CASM3C Assay for Low-density lipoprotein receptor (LDLR) Biomarker Activity (AID 2283045); details: primary human coronary artery smooth muscle cells; actives raise or lower the signal;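 further: LDLR protein level on the cell surface quantified by ELISA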
[6] = read-out: Monocyte Chemoattractant Protein-1 (MCP1), CCL2 (gene 6347); test: BSK_CASM3C_MCP1: BioMAP Diversity Plus: CASM3C Assay for Monocyte Chemoattractant Protein-1 (MCP1) Biomarker Activity (AID 2283046); details: primary human coronary artery smooth muscle cells; actives raise or lower the signal;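 further: MCP-1 level quantified by ELISA 24 h after dosing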
[7] = BSK_CASM3C_Proliferation: Cell Proliferation Assessment in the BioMAP Diversity Plus: CASM3C Assay (AID 2283047); details: primary human coronary artery smooth muscle cells;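 further: sulforhodamine B total protein stain as relative cell number at 560 nm; sub-confluent cells exposed 48 h before staining; fitted both ways against DMSO so gain or loss of cell number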
[8] = read-out: Monokine induced gamma interferon (MIG), CXCL9 (gene 4283); test: BSK_CASM3C_MIG: BioMAP Diversity Plus: CASM3C Assay for Monokine induced gamma interferon (MIG) Biomarker Activity (AID 2283048); details: primary human coronary artery smooth muscle cells; actives raise or lower the signal;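 further: MIG protein level measured by ELISA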
[9] = read-out: serum amyloid A (SAA), SAA1 (gene 6288); test: BSK_CASM3C_SAA: BioMAP Diversity Plus: CASM3C Assay for serum amyloid A (SAA) Biomarker Activity (AID 2283049); details: primary human coronary artery smooth muscle cells; actives raise or lower the signal;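 further: SAA protein level quantified by ELISA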
[10] = BSK_CASM3C_SRB: Viability Assessment in the BioMAP Diversity Plus: CASM3C Assay (AID 2283050); details: primary human coronary artery smooth muscle cells;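 further: total protein by SRB staining as cytotoxicity measure in parallel cultures; cells exposed to compound for 24 h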
[11] = read-out: Thrombomodulin, THBD (gene 7056); test: BSK_CASM3C_Thrombomodulin: BioMAP Diversity Plus: CASM3C Assay for Thrombomodulin Biomarker Activity (AID 2283051); details: primary human coronary artery smooth muscle cells; actives raise or lower the signal;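 further: thrombomodulin protein level measured by ELISA 24 h after dosing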
[12] = read-out: Tissue Factor, F3 (gene 2152); test: BSK_CASM3C_TissueFactor: BioMAP Diversity Plus: CASM3C Assay for Tissue Factor Biomarker Activity (AID 2283052); details: primary human coronary artery smooth muscle cells; actives raise or lower the signal;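 further: cell surface tissue factor protein level read by ELISA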
[13] = read-out: Interferon-gamma inducible Protein 10 (IP10), CXCL10 (gene 3627); test: BSK_hDFCGF_IP10: BioMAP Diversity Plus: hDFCGF Assay for Interferon-gamma inducible Protein 10 (IP10) Biomarker Activity (AID 2283053); details: primary human foreskin fibroblasts; actives raise or lower the signal
Procedure, shortened: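 Cells: human dermal foreskin fibroblasts. Exposure: 24 h post-dosing. Detection: IP-10 ELISA, with values expressed against DMSO controls and fitted in both directions.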

[14] = read-out: Urokinase-type plasminogen activator receptor (uPAR), PLAUR (gene 5329); test: BSK_CASM3C_uPAR: BioMAP Diversity Plus: CASM3C Assay for Urokinase-type plasminogen activator receptor (uPAR) Biomarker Activity (AID 2283054); details: primary human coronary artery smooth muscle cells; actives raise or lower the signal;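 further: cell-surface uPAR protein level quantified by ELISA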
[15] = read-out: Vascular cell adhesion molecule 1 (VCAM1), VCAM1 (gene 7412); test: BSK_CASM3C_VCAM1: BioMAP Diversity Plus: CASM3C Assay for Vascular cell adhesion molecule 1 (VCAM1) Biomarker Activity (AID 2283055); details: primary human coronary artery smooth muscle cells; actives raise or lower the signal;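 further: VCAM-1 protein level quantified by ELISA on the cells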
[16] = read-out: Epidermal growth factor receptor (EGFR), EGFR (gene 1956); test: BSK_hDFCGF_EGFR: BioMAP Diversity Plus: hDFCGF Assay for Epidermal growth factor receptor (EGFR) Biomarker Activity (AID 2283057); details: primary human foreskin fibroblasts; actives raise or lower the signal
Procedure, shortened: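 Dosing human primary skin fibroblasts, then measuring surface EGFR by ELISA at 24 h, gives the endpoint; gains and losses relative to DMSO were fitted in both directions.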

[17] = read-out: Interleukin-8 (IL8), CXCL8 (gene 3576); test: BSK_hDFCGF_IL8: BioMAP Diversity Plus: hDFCGF Assay for Interleukin-8 (IL8) Biomarker Activity (AID 2283058); details: primary human foreskin fibroblasts; actives raise or lower the signal
Procedure, shortened: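 Fibroblast monolayers (human foreskin, hDFCGF) received test chemical for 24 h before ELISA detection of IL-8; either increases or decreases relative to DMSO count as activity.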

[18] = read-out: Macrophage colony-stimulating factor (MCSF), CSF1 (gene 1435); test: BSK_hDFCGF_MCSF: BioMAP Diversity Plus: hDFCGF Assay for Macrophage colony-stimulating factor (MCSF) Biomarker Activity (AID 2283060); details: primary human foreskin fibroblasts; actives raise or lower the signal
Procedure, shortened: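 fibroblasts (human foreskin, primary), 24 h post-dose; M-CSF by ELISA; bidirectional fit, DMSO = baseline.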

[19] = read-out: Collagen III, COL3A1 (gene 1281); test: BSK_hDFCGF_CollagenIII: BioMAP Diversity Plus: hDFCGF Assay for Collagen III Biomarker Activity (AID 2283056); details: primary human foreskin fibroblasts; actives raise or lower the signal
Procedure, shortened: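 Response relative to DMSO, fitted in both directions, reflects ELISA-measured collagen III in human primary skin fibroblasts 24 h after compound addition.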

[20] = BSK_hDFCGF_Proliferation: Cell Proliferation Assessment in the BioMAP Diversity Plus: hDFCGF Assay (AID 2283059); details: primary human foreskin fibroblasts;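 further: curves fitted for both rise and fall of signal versus DMSO baseline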
Procedure, shortened: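 Primary human foreskin fibroblasts, sub-confluent; […]; 10% TCA fix, 0.1% SRB stain, A560 total protein. Gain/loss fitted bidirectionally vs DMSO control.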

Measured: AC50

Nc1cc(Cl)cc(C(=O)O)c1Cl
not listed: [19] | [20]
inactive: all other assays above

CCC(C)c1ccc(O)cc1 (stereo not given)
not listed: [19] | [20]
inactive: all other assays above

O=C(O)C1C2CCC(O2)C1C(=O)O (stereo not given)
active: [1] 18.6 µM | [3] 4.92 µM | [6] 21.8 µM | [19] 24.3 µM | [20] 18.6 µM
not listed: [4] | [7]
inactive: all other assays above

Cc1ccc(N=C=O)cc1N=C=O
active: [3] 28.5 µM | [7] 20 µM
not listed: [19] | [20]
inactive: all other assays above

COC(=O)c1ccccc1N
not listed: [19] | [20]
inactive: all other assays above

CN(C)c1ccc(C(=O)c2ccc(N(C)C)cc2)cc1
active: [7] 2 µM
not listed: [19] | [20]
inactive: all other assays above

CC(C)N(Cc1ccccc1)C(=O)C(C)(C)C
not listed: [19] | [20]
inactive: all other assays above

CCOC(=O)[C@]1(c2ccccc2)Oc2ccccc2[C@@H]1N
active: [3] 31 µM | [5] 23.4 µM | [13] 36.6 µM | [17] 32.2 µM | [18] 28.4 µM
not listed: [19] | [20]
inactive: all other assays above

CCC[CH2][Sn]([Cl])([CH2]CCC)[CH2]CCC
inactive: [16]
active: [1] 0.227 µM | [2] 1.01 µM | [3] 0.353 µM | [4] 0.273 µM | [5] 0.226 µM | [6] 0.383 µM | [7] 0.148 µM | [8] 0.326 µM | [9] 0.148 µM | [10] 0.402 µM | [11] 3.97 µM | [12] 0.148 µM | [13] 0.259 µM | [14] 0.406 µM | [15] 0.148 µM | [17] 0.287 µM | [18] 0.148 µM

ClC1=C(Cl)C2(Cl)C3C(Cl)C=CC3C1(Cl)C2(Cl)Cl (stereo not given)
inactive: [11] | [16]
active: [1] 20 µM | [2] 34.6 µM | [3] 29.3 µM | [4] 30 µM | [5] 31.8 µM | [6] 33.6 µM | [7] 32 µM | [8] 31.2 µM | [9] 30.2 µM | [10] 32 µM | [12] 29.3 µM | [13] 8.86 µM | [14] 31.8 µM | [15] 30.2 µM | [17] 11.4 µM | [18] 9.47 µM

Oc1ccc2ccc3cccc4ccc1c2c34
active: [1] 36.1 µM | [3] 13.7 µM | [5] 10.5 µM | [9] 30.4 µM | [10] 30.1 µM | [11] 16.3 µM | [13] 10.3 µM | [14] 27 µM | [19] 14.6 µM | [20] 3.17 µM | [18] 10.4 µM
inactive: [2] | [4] | [6] | [8] | [12] | [15] | [16] | [17]

Nc1ccc(Cc2ccc(N)cc2)cc1
not listed: [19]
inactive: all other assays above

OCCCBr
not listed: [19] | [20]
inactive: all other assays above

CNC(=O)Oc1cccc2c1OC(C)(C)C2
not listed: [19] | [20]
inactive: all other assays above

COP(=S)(OC)SCN1C(=O)c2ccccc2C1=O
not listed: [19] | [20]
inactive: all other assays above

CC(C)COC(=O)c1ccccc1C(=O)OCC(C)C
active: [11] 20 µM | [13] 30.3 µM | [18] 14.4 µM
not listed: [19] | [20]
inactive: all other assays above
